# Measurements: PubChem BioAssay AID1159580 (chemical genetic matrix, 2015)
# The campaign covered roughly 5,500 compounds. About 2,000 (36%) were called active. Another 18% or so got no clear call; they are omitted. The list shows a part of the results. A number with no mark means an inactive call. Rule as the data show it: active = normalized growth mostly below about 0.91 (no sharp cut-off); inconclusive = no clear call, values can overlap the other calls; inactive = mostly above about 0.92.
# Assay: chemical genetic growth profiling, strain panel (AID 1159580);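 also: tested at 20 µM; growth read once vehicle control cultures reached saturation at 30 °C; 1 = growth at the plate median or of vehicle wells; lower values mean less growth of the strain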
# Conditions: S. cerevisiae deletion strains, growth OD
# [1] = locus YHR030C, strain SLT2, active compounds read low
# [2] = locus YHR079C, strain IRE1, active compounds read low
# [3] = locus YJL095W, strain BCK1, active compounds read low
# [4] = locus YJR066W, strain TOR1, active compounds read low
# [5] = locus YLR113W, strain HOG1, active compounds read low
# [6] = locus YNL183C, strain NPR1, active compounds read low
# [7] = locus YOR231W, strain MKK1, active compounds read low
# [8] = locus YPL256C, strain CLN2, active compounds read low
smiles,measurement,setting,value
COc1ccc(-c2cc(=O)c3c(OC)c(OC)c(OC)c(OC)c3o2)cc1,normalized growth,"locus YAL021C, strain ccr4, active compounds read low",0.996
same,normalized growth,"locus YAL026C, strain drs2, active compounds read low",0.846 (active)
same,normalized growth,"locus YAL030W, strain snc1, active compounds read low",0.959
same,normalized growth,"locus YBL061C, strain skt5, active compounds read low",0.792 (active)
same,normalized growth,"locus YBR009C, strain hhf1, active compounds read low",0.91
same,normalized growth,"locus YBR023C, strain chs3, active compounds read low",0.848 (active)
same,normalized growth,"locus YBR171W, strain sec66, active compounds read low",0.961
same,normalized growth,"locus YBR231C, strain swc5, active compounds read low",0.795 (active)
same,normalized growth,"locus YBR279W, strain paf1, active compounds read low",0.942
same,normalized growth,"locus YCL011C, strain gbp2, active compounds read low",0.907 (active)
same,normalized growth,"locus YCL016C, strain dcc1, active compounds read low",0.911 (active)
same,normalized growth,"locus YCL061C, strain MRC1, active compounds read low",0.918 (active)
same,normalized growth,"locus YCL069W, strain vba3, active compounds read low",0.934
same,normalized growth,"locus YCR088W, strain abp1, active compounds read low",0.937
same,normalized growth,"locus YDL005C, strain med2, active compounds read low",0.985
same,normalized growth,"locus YDL040C, strain nat1, active compounds read low",0.975
same,normalized growth,"locus YDR001C, strain nth1, active compounds read low",0.959
same,normalized growth,"locus YDR069C, strain doa4, active compounds read low",0.981
same,normalized growth,"locus YDR137W, strain rgp1, active compounds read low",0.705 (active)
same,normalized growth,"locus YDR159W, strain sac3, active compounds read low",0.931
same,normalized growth,"locus YDR195W, strain ref2",1.05
same,normalized growth,"locus YDR297W, strain sur2, active compounds read low",0.954
same,normalized growth,"locus YDR334W, strain swr1, active compounds read low",0.938
same,normalized growth,"locus YDR335W, strain msn5, active compounds read low",0.915 (active)
same,normalized growth,"locus YDR392W, strain spt3, active compounds read low",0.248 (active)
same,normalized growth,"locus YEL003W, strain gim4, active compounds read low",0.964
same,normalized growth,"locus YEL037C, strain rad23, active compounds read low",0.99
same,normalized growth,"locus YEL061C, strain CIN8 (second series), active compounds read low",0.874 (active)
same,normalized growth,"locus YER015W, strain faa2, active compounds read low",0.912 (active)
same,normalized growth,"locus YER016W, strain bim1, active compounds read low",0.898 (active)
same,normalized growth,"locus YER111C, strain swi4, active compounds read low",0.978
same,normalized growth,"locus YER155C, strain BEM2 (second series), active compounds read low",0.51 (active)
same,normalized growth,"locus YFR010W, strain ubp6, active compounds read low",0.967
same,normalized growth,"locus YGL167C, strain pmr1, active compounds read low",0.972
same,normalized growth,"locus YGL173C, strain kem1, active compounds read low",0.913
same,normalized growth,"locus YGL227W, strain vid30, active compounds read low",0.87 (active)
same,normalized growth,"locus YGL240W, strain doc1, active compounds read low",0.84 (active)
same,normalized growth,"locus YGL253W, strain hxk2, active compounds read low",0.792 (active)
same,normalized growth,"locus YHR013C, strain ard1, active compounds read low",0.887
same,normalized growth,"locus YHR027C, strain rpn1, active compounds read low",0.974
same,normalized growth,[1],1.02
same,normalized growth,[2],1.02
same,normalized growth,"locus YHR142W, strain chs7, active compounds read low",0.54 (active)
same,normalized growth,"locus YJL092W, strain hpr5, active compounds read low",0.946
same,normalized growth,"locus YJL095W, strain BCK1 (second series), active compounds read low",0.899 (active)
same,normalized growth,[3],0.984
same,normalized growth,"locus YJL115W, strain asf1, active compounds read low",0.977
same,normalized growth,"locus YJL129C, strain trk1, active compounds read low",0.774 (active)
same,normalized growth,"locus YJL154C, strain vps35, active compounds read low",0.996
same,normalized growth,"locus YJL164C, strain tpk1, active compounds read low",0.933
same,normalized growth,"locus YJL166W, strain qcr8, active compounds read low",0.801 (active)
same,normalized growth,"locus YJL187C, strain SWE1, active compounds read low",0.922 (active)
same,normalized growth,[4],0.964
same,normalized growth,"locus YKL160W, strain elf1, active compounds read low",0.887 (active)
same,normalized growth,"locus YKR026C, strain gcn3, active compounds read low",0.974
same,normalized growth,"locus YKR091W, strain srl3, active compounds read low",0.986
same,normalized growth,"locus YLL001W, strain dnm1, active compounds read low",0.922
same,normalized growth,"locus YLL026W, active compounds read low",0.968
same,normalized growth,"locus YLL041C, strain sdh2, active compounds read low",0.973
same,normalized growth,"locus YLR027C, strain aat2, active compounds read low",0.892 (active)
same,normalized growth,[5],0.96
same,normalized growth,"locus YLR221C, strain rsa3, active compounds read low",0.889 (active)
same,normalized growth,"locus YLR258W, strain gsy2, active compounds read low",0.944
same,normalized growth,"locus YLR262C, strain YPT6 (second series), active compounds read low",0.692 (active)
same,normalized growth,"locus YLR320W, strain mms22, active compounds read low",0.635 (active)
same,normalized growth,"locus YLR342W, strain FKS1, active compounds read low",0.904 (active)
same,normalized growth,"locus YLR357W, strain rsc2, active compounds read low",0.924
same,normalized growth,"locus YLR370C, strain arc18, active compounds read low",0.862 (active)
same,normalized growth,"locus YLR384C, strain iki3, active compounds read low",0.978
same,normalized growth,"locus YML120C, strain ndi1, active compounds read low",0.948
same,normalized growth,"locus YMR058W, strain fet3, active compounds read low",0.845 (active)
same,normalized growth,"locus YMR125W, strain sto1, active compounds read low",0.899
same,normalized growth,"locus YMR129W, active compounds read low",0.978
same,normalized growth,"locus YMR205C, strain PFK2, active compounds read low",0.78 (active)
same,normalized growth,"locus YMR231W, strain pep5, active compounds read low",1.01
same,normalized growth,"locus YNL071W, strain lat1, active compounds read low",0.473 (active)
same,normalized growth,[6],0.937
same,normalized growth,"locus YNL209W, strain ssb2, active compounds read low",0.994
same,normalized growth,"locus YNL248C, strain rpa49, active compounds read low",0.997
same,normalized growth,"locus YNL322C, strain KRE1 (second series), active compounds read low",0.943
same,normalized growth,"locus YNR049C, strain mso1, active compounds read low",0.985
same,normalized growth,"locus YOR001W, strain rrp6, active compounds read low",0.962
same,normalized growth,"locus YOR070C, strain gyp1, active compounds read low",0.961
same,normalized growth,"locus YOR080W, strain dia2, active compounds read low",0.992
same,normalized growth,"locus YOR083W, strain WHI5, active compounds read low",0.879 (active)
same,normalized growth,"locus YOR106W, strain vam3, active compounds read low",0.837 (active)
same,normalized growth,[7],1.02
same,normalized growth,"locus YOR265W, strain rbl2, active compounds read low",0.94
same,normalized growth,"locus YOR270C, strain vph1, active compounds read low",0.644 (active)
same,normalized growth,"locus YOR290C, strain snf2, active compounds read low",0.886
same,normalized growth,"locus YPL051W, strain arl3, active compounds read low",0.882 (active)
same,normalized growth,"locus YPL078C, strain atp4, active compounds read low",0.791 (active)
same,normalized growth,"locus YPL106C, strain sse1, active compounds read low",0.927
same,normalized growth,"locus YPL240C, strain hsp82, active compounds read low",0.966
same,normalized growth,[8],1.04
N#CCCCCOc1ccc2c(=O)cc(-c3ccccc3)oc2c1,normalized growth,"locus YAR019C, strain CDC15, active compounds read low",0.99
same,normalized growth,"locus YBL105C, strain PKC1, active compounds read low",0.978
same,normalized growth,"locus YBR135W, strain CKS1, active compounds read low",0.977
same,normalized growth,"locus YBR136W, strain MEC1, active compounds read low",0.977
same,normalized growth,"locus YBR160W, strain CDC28, active compounds read low",0.977
same,normalized growth,"locus YDL017W, strain CDC7, active compounds read low",0.988
same,normalized growth,"locus YDL028C, strain MPS1, active compounds read low",0.981
same,normalized growth,"locus YDL101C, strain DUN1, active compounds read low",0.972
same,normalized growth,"locus YDL108W, strain KIN28, active compounds read low",0.977
same,normalized growth,"locus YDL132W, strain cdc53, active compounds read low",0.971
same,normalized growth,"locus YDL214C, strain PRR2, active compounds read low",0.946
same,normalized growth,"locus YDR052C, strain DBF4, active compounds read low",0.989
same,normalized growth,"locus YDR054C, strain cdc34, active compounds read low",0.988
same,normalized growth,"locus YDR226W, strain ADK1, active compounds read low",0.977
same,normalized growth,"locus YDR477W, strain SNF1, active compounds read low",0.959
same,normalized growth,"locus YER123W, strain YCK3, active compounds read low",0.954
same,normalized growth,"locus YER133W, strain GLC7, active compounds read low",0.972
same,normalized growth,"locus YFL009W, strain cdc4, active compounds read low",0.979
same,normalized growth,"locus YFL029C, strain CAK1, active compounds read low",0.989
same,normalized growth,"locus YFR003C, strain YPI1, active compounds read low",0.981
same,normalized growth,"locus YFR019W, strain FAB1, active compounds read low",0.961
same,normalized growth,"locus YFR028C, strain CDC14, active compounds read low",0.974
same,normalized growth,"locus YGR040W, strain KSS1, active compounds read low",0.94
same,normalized growth,"locus YGR052W, strain FMP48, active compounds read low",0.972
same,normalized growth,"locus YGR092W, strain DBF2, active compounds read low",0.938
same,normalized growth,[1],1.08
same,normalized growth,[2],1.08
same,normalized growth,"locus YHR082C, strain KSP1, active compounds read low",1.07
same,normalized growth,"locus YHR205W, strain SCH9, active compounds read low",0.976
same,normalized growth,"locus YIL147C, strain SLN1, active compounds read low",0.974
same,normalized growth,[3],0.933
same,normalized growth,"locus YJL128C, strain PBS2, active compounds read low",0.938
same,normalized growth,"locus YJL157C, strain FAR1, active compounds read low",0.971
same,normalized growth,"locus YJR016C, strain ILV3, active compounds read low",0.967
same,normalized growth,"locus YJR066W, strain TOR1 (second series), active compounds read low",0.914
same,normalized growth,[4],1.04
same,normalized growth,"locus YKL048C, strain ELM1, active compounds read low",0.966
same,normalized growth,"locus YKL067W, strain YNK1, active compounds read low",0.956
same,normalized growth,"locus YKL101W, strain HSL1, active compounds read low",0.936
same,normalized growth,"locus YKL193C, strain SDS22, active compounds read low",0.969
same,normalized growth,"locus YKL203C, strain TOR2, active compounds read low",1.01
same,normalized growth,[5],0.955
same,normalized growth,"locus YLR133W, strain CKI1, active compounds read low",0.965
same,normalized growth,"locus YLR403W, strain SFP1, active compounds read low",0.921
same,normalized growth,"locus YML070W, strain DAK1, active compounds read low",0.956
same,normalized growth,"locus YMR001C, strain CDC5, active compounds read low",0.978
same,normalized growth,"locus YMR205C, strain PFK2 (second series), active compounds read low",0.967
same,normalized growth,"locus YMR277W, strain FCP1, active compounds read low",0.976
same,normalized growth,"locus YNL006W, strain LST8, active compounds read low",0.987
same,normalized growth,"locus YNL020C, strain ARK1, active compounds read low",0.956
same,normalized growth,"locus YNL161W, strain CBK1, active compounds read low",0.98
same,normalized growth,[6],1.02
same,normalized growth,"locus YNL207W, strain RIO2, active compounds read low",0.965
same,normalized growth,"locus YNL222W, strain SSU72, active compounds read low",0.982
same,normalized growth,"locus YNL307C, strain MCK1 (second series), active compounds read low",0.927
same,normalized growth,"locus YOL078W, strain AVO1, active compounds read low",0.972
same,normalized growth,"locus YOL136C, strain PFK27, active compounds read low",0.919
same,normalized growth,"locus YOR061W, strain CKA2, active compounds read low",0.961
same,normalized growth,"locus YOR119C, strain RIO1, active compounds read low",1.01
same,normalized growth,[7],0.964
same,normalized growth,"locus YOR329C, strain SCD5, active compounds read low",0.984
same,normalized growth,"locus YPL031C, strain PHO85, active compounds read low",0.968
same,normalized growth,"locus YPL153C, strain RAD53, active compounds read low",0.953
same,normalized growth,"locus YPL204W, strain HRR25, active compounds read low",0.943
same,normalized growth,"locus YPL209C, strain IPL1, active compounds read low",0.982
same,normalized growth,[8],1.15 [resistant] (active)
same,normalized growth,"locus YPR025C, strain CCL1, active compounds read low",0.982
same,normalized growth,"locus YPR106W, strain ISR1, active compounds read low",0.983
same,normalized growth,"locus YPR111W, strain DBF20, active compounds read low",0.961
same,normalized growth,"strain NNK1, active compounds read low",0.975
same,normalized growth,"strain TSCII, active compounds read low",0.976
